Values joined by “and” are separate entries in the source; they are usually repeats but may differ in a detail not shown here. Equal values may be shown once. About 2,000 (36%) of roughly 5,500 compounds were called active. Inconclusive results (about 18%) are left out. Rule as the data show it: active = normalized growth mostly below about 0.91 (no sharp cut-off); inconclusive = no clear call, values can overlap the other calls; inactive = mostly above about 0.92. This is one part of the list.
Test: chemical genetic growth profiling, strain panel (AID 1159580);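 also: tested at 20 µM; growth read once vehicle control cultures reached saturation at 30 °C; 1 = growth at the plate median or of vehicle wells; lower values mean less growth of the strain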
Settings: S. cerevisiae deletion strains, growth OD

Measured: normalized growth

C[C@@H]1CC[C@]2(C(=O)O)CC[C@]3(C)C(=CCC4[C@@]5(C)CC[C@H](O)C(C)(C)C5CC[C@]43C)C2[C@H]1C (stereo partly specified)
active: locus YGL086W, strain mad1, active compounds read low 1.28 [resistant] | locus YKL085W, strain MDH1 (second series), active compounds read low 1.33 [resistant] | locus YKL085W, strain MDH1, active compounds read low 1.33 [resistant]
inactive: locus YAL021C, strain ccr4, active compounds read low 0.995 | locus YAL026C, strain drs2, active compounds read low 1.01 | locus YAL030W, strain snc1, active compounds read low 0.995 | locus YBL061C, strain skt5, active compounds read low 1.01 | locus YBR009C, strain hhf1, active compounds read low 1.01 | locus YBR021W, strain FUR4, active compounds read low 1.03 | locus YBR023C, strain chs3, active compounds read low 1.01 | locus YBR171W, strain sec66, active compounds read low 1 | locus YBR229C, strain ROT2, active compounds read low 1.03 | locus YBR231C, strain swc5, active compounds read low 1.01 | locus YBR279W, strain paf1, active compounds read low 1 | locus YCL011C, strain gbp2, active compounds read low 1 | locus YCL016C, strain dcc1, active compounds read low 1.01 | locus YCL029C, strain bik1, active compounds read low 1 | locus YCL061C, strain MRC1, active compounds read low 0.997 | locus YCL069W, strain vba3, active compounds read low 1.01 | locus YCR088W, strain abp1, active compounds read low 0.993 | locus YDL005C, strain med2, active compounds read low 0.998 | locus YDL035C, strain GPR1, active compounds read low 1.04 | locus YDL040C, strain nat1, active compounds read low 0.992 | locus YDL074C, strain BRE1, active compounds read low 1.07 | locus YDL101C, strain DUN1, active compounds read low 1.03 | locus YDL134C, strain PPH21, active compounds read low 1.08 | locus YDL185W, strain tfp1, active compounds read low 0.999 | locus YDL192W, strain arf1, active compounds read low 1.01 | locus YDR001C, strain nth1, active compounds read low 1 | locus YDR069C, strain doa4, active compounds read low 1 | locus YDR101C, strain arx1, active compounds read low 1.01 | locus YDR137W, strain rgp1, active compounds read low 1.04 | locus YDR150W, strain NUM1, active compounds read low 1.03 | locus YDR159W, strain sac3, active compounds read low 1 | locus YDR162C, strain NBP2, active compounds read low 1.07 | locus YDR195W, strain ref2 0.974 | locus YDR297W, strain sur2, active compounds read low 1 | locus YDR318W, strain mcm21, active compounds read low 0.993 | locus YDR334W, strain swr1, active compounds read low 1 | locus YDR335W, strain msn5, active compounds read low 0.997 | locus YDR388W, active compounds read low 1 | locus YDR392W, strain spt3, active compounds read low 0.911 | locus YDR502C, strain sam2, active compounds read low 0.997 | locus YEL003W, strain gim4, active compounds read low 0.998 | locus YEL037C, strain rad23, active compounds read low 1 | locus YEL061C, strain CIN8 (second series), active compounds read low 0.995 | locus YEL061C, strain CIN8, active compounds read low 1.02 | locus YER015W, strain faa2, active compounds read low 1.01 | locus YER016W, strain bim1, active compounds read low 0.999 | locus YER110C, active compounds read low 1.01 | locus YER111C, strain swi4, active compounds read low 0.984 | locus YER155C, strain BEM2 (second series), active compounds read low 0.992 | locus YER155C, strain BEM2, active compounds read low 1.02 | locus YER167W, strain BCK2, active compounds read low 1.03 | locus YFR010W, strain ubp6, active compounds read low 0.983 | locus YGL078C, strain dbp3, active compounds read low 0.985 | locus YGL167C, strain pmr1, active compounds read low 1 | locus YGL173C, strain kem1, active compounds read low 1.01 | locus YGL227W, strain vid30, active compounds read low 0.994 | locus YGL240W, strain doc1, active compounds read low 0.998 | locus YGL248W, strain PDE1, active compounds read low 1.03 | locus YGL253W, strain hxk2, active compounds read low 1.01 | locus YGR135W, strain pre9, active compounds read low 0.996 | locus YGR229C, strain SMI1, active compounds read low 1.06 | locus YGR252W, strain gcn5, active compounds read low 1.01 | locus YHR013C, strain ard1, active compounds read low 0.996 | locus YHR027C, strain rpn1, active compounds read low 0.995 | locus YHR030C, strain SLT2, active compounds read low 1.02 | locus YHR079C, strain IRE1 (second series), active compounds read low 0.996 | locus YHR079C, strain IRE1, active compounds read low 1.02 | locus YHR094C, strain hxt1, active compounds read low 1.01 | locus YHR129C, strain ARP1, active compounds read low 1.03 | locus YHR142W, strain chs7, active compounds read low 1.03 | locus YHR200W, strain rpn10, active compounds read low 0.986 | locus YIL066C, strain RNR3, active compounds read low 1.07 | locus YIL073C, strain SPO22, active compounds read low 0.999 | locus YIL125W, strain kgd1, active compounds read low 1 | locus YIR030C, strain dcg1, active compounds read low 0.997 | locus YJL092W, strain hpr5, active compounds read low 0.999 | locus YJL095W, strain BCK1 (second series), active compounds read low 0.988 | locus YJL095W, strain BCK1, active compounds read low 1.08 and 1.01 | locus YJL115W, strain asf1, active compounds read low 0.992 | locus YJL129C, strain trk1, active compounds read low 1.01 | locus YJL134W, strain LCB3, active compounds read low 1.02 | locus YJL154C, strain vps35, active compounds read low 0.997 | locus YJL164C, strain tpk1, active compounds read low 1.01 | locus YJL166W, strain qcr8, active compounds read low 1 | locus YJL168C, strain set2, active compounds read low 0.986 | locus YJL187C, strain SWE1 (second series), active compounds read low 1.05 | locus YJL187C, strain SWE1, active compounds read low 0.997 | locus YJR043C, strain POL32, active compounds read low 1.06 | locus YJR066W, strain TOR1, active compounds read low 1.02 | locus YKL068W, active compounds read low 1.01 | locus YKL160W, strain elf1, active compounds read low 1 | locus YKL190W, strain CNB1, active compounds read low 1.02 | locus YKR001C, strain vps1, active compounds read low 1.02 | locus YKR026C, strain gcn3, active compounds read low 0.996 | locus YKR091W, strain srl3, active compounds read low 0.991 | locus YLL001W, strain dnm1, active compounds read low 0.989 | locus YLL026W, active compounds read low 0.989 | locus YLL041C, strain sdh2, active compounds read low 0.995 | locus YLR027C, strain aat2, active compounds read low 1.01 | locus YLR039C, strain RIC1, active compounds read low 1.14 | locus YLR058C, strain SHM2, active compounds read low 1.04 | locus YLR102C, strain apc9, active compounds read low 0.987 | locus YLR113W, strain HOG1, active compounds read low 0.995 | locus YLR221C, strain rsa3, active compounds read low 1 | locus YLR258W, strain gsy2, active compounds read low 1.01 | locus YLR262C, strain YPT6 (second series), active compounds read low 1.02 | locus YLR262C, strain YPT6, active compounds read low 1.11 | locus YLR268W, strain sec22, active compounds read low 1.01 | locus YLR320W, strain mms22, active compounds read low 1.01 | locus YLR330W, strain CHS5, active compounds read low 1.03 | locus YLR342W, strain FKS1 (second series), active compounds read low 1.02 | locus YLR342W, strain FKS1, active compounds read low 1 | locus YLR357W, strain rsc2, active compounds read low 0.975 | locus YLR370C, strain arc18, active compounds read low 0.998 | locus YLR371W, strain rom2, active compounds read low 0.995 | locus YLR384C, strain iki3, active compounds read low 0.995 | locus YLR418C, strain cdc73, active compounds read low 1.02 | locus YML016C, strain PPZ1, active compounds read low 1.03 | locus YML032C, strain rad52, active compounds read low 0.988 | locus YML120C, strain ndi1, active compounds read low 0.999 | locus YML124C, strain tub3, active compounds read low 0.999 | locus YMR058W, strain fet3, active compounds read low 1.01 | locus YMR078C, strain ctf18, active compounds read low 0.976 | locus YMR125W, strain sto1, active compounds read low 0.986 | locus YMR129W, active compounds read low 0.997 | locus YMR205C, strain PFK2, active compounds read low 0.991 | locus YMR223W, strain ubp8, active compounds read low 0.992 | locus YMR231W, strain pep5, active compounds read low 0.998 | locus YMR263W, strain SAP30, active compounds read low 1.04 | locus YMR307W, strain GAS1, active compounds read low 1.15 | locus YNL067W, strain RPL9B, active compounds read low 1.06 | locus YNL071W, strain lat1, active compounds read low 1.01 | locus YNL128W, strain TEP1, active compounds read low 1.04 | locus YNL183C, strain NPR1, active compounds read low 0.993 | locus YNL209W, strain ssb2, active compounds read low 0.993 | locus YNL233W, strain BNI4, active compounds read low 1.05 | locus YNL248C, strain rpa49, active compounds read low 1.01 | locus YNL250W, strain rad50, active compounds read low 0.997 | locus YNL271C, strain bni1, active compounds read low 0.991 | locus YNL298W, strain CLA4, active compounds read low 1.01 | locus YNL307C, strain MCK1, active compounds read low 1.01 | locus YNL322C, strain KRE1 (second series), active compounds read low 0.979 | locus YNL322C, strain KRE1, active compounds read low 1.03 | locus YNR049C, strain mso1, active compounds read low 0.993 | locus YNR052C, strain pop2, active compounds read low 0.982 | locus YOL012C, strain htz1 1.17 | locus YOL147C, strain pex11, active compounds read low 0.992 | locus YOR001W, strain rrp6, active compounds read low 1.01 | locus YOR061W, strain CKA2, active compounds read low 1.03 | locus YOR069W, strain VPS5, active compounds read low 1.02 | locus YOR070C, strain gyp1, active compounds read low 1.01 | locus YOR080W, strain dia2, active compounds read low 0.998 | locus YOR083W, strain WHI5, active compounds read low 0.99 | locus YOR106W, strain vam3, active compounds read low 1.01 | locus YOR136W, strain idh2, active compounds read low 0.993 | locus YOR144C, strain elg1, active compounds read low 0.99 | locus YOR184W, strain ser1, active compounds read low 1.03 | locus YOR231W, strain MKK1, active compounds read low 1.02 | locus YOR265W, strain rbl2, active compounds read low 0.999 | locus YOR270C, strain vph1, active compounds read low 1 | locus YOR290C, strain snf2, active compounds read low 0.995 | locus YOR316C, strain cot1, active compounds read low 1.01 | locus YPL051W, strain arl3, active compounds read low 1.01 | locus YPL055C, strain LGE1, active compounds read low 1.1 | locus YPL078C, strain atp4, active compounds read low 1 | locus YPL106C, strain sse1, active compounds read low 0.984 | locus YPL240C, strain hsp82, active compounds read low 1.01 | locus YPL256C, strain CLN2, active compounds read low 0.993 | locus YPR119W, strain clb2, active compounds read low 1 | locus YPR141C, strain kar3, active compounds read low 0.998 | locus YPR163C, strain tif3, active compounds read low 0.997 | locus YPR167C, strain met16, active compounds read low 1.01 | strain wtn01, active compounds read low 1.02
